Source: PubChem BioAssay (NCI)
This is part of a sample that, as a whole, favours compounds with a hit. Of some 83,000 tested, about 20% had one in any assay.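 Growth was measured after 48 h exposure to one concentration of compound in 96-well plates. Values under 10 count as active.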 Values without a mark were called inactive. Calls of active or inactive are those of the source.

Columns and labels:
Test in all cases: NCI-60 one-dose screen, 48 h (100 = growth as untreated, 0 = no growth, -100 = all killed)
HCT-15 colon = conditions: 10 µM unless noted
HT29 colon = conditions: 10 µM unless noted
SNB-75 CNS = conditions: 10 µM unless noted
SNB-19 CNS = conditions: 10 µM unless noted
U251 CNS = conditions: 10 µM unless noted
PC-3 prostate = conditions: 10 µM unless noted
SK-MEL-5 melanoma = conditions: 10 µM unless noted
UACC-62 melanoma = conditions: 10 µM unless noted
LOX IMVI melanoma = conditions: 10 µM
SK-MEL-28 melanoma = conditions: 10 µM unless noted
SK-MEL-2 melanoma = conditions: 10 µM unless noted
EKVX NSCLC = conditions: 10 µM unless noted
SN12C renal = conditions: 10 µM unless noted
UO-31 renal = conditions: 10 µM unless noted
TK-10 renal = conditions: 10 µM unless noted
ACHN renal = conditions: 10 µM unless noted
CAKI-1 renal = conditions: 10 µM unless noted
A498 renal = conditions: 10 µM unless noted
CCRF-CEM leukemia = conditions: 10 µM unless noted
MOLT-4 leukemia = conditions: 10 µM unless noted

Compound | growth (HCT-15 colon) [%] | growth (HT29 colon) [%] | growth (SNB-75 CNS) [%] | growth (SNB-19 CNS) [%] | growth (U251 CNS) | growth (PC-3 prostate) [%] | growth (SK-MEL-5 melanoma) | growth (UACC-62 melanoma) | growth (LOX IMVI melanoma) | growth (SK-MEL-28 melanoma) [%] | growth (SK-MEL-2 melanoma) | growth (EKVX NSCLC) | growth (SN12C renal) [%] | growth (UO-31 renal) | growth (TK-10 renal) [%] | growth (ACHN renal) | growth (CAKI-1 renal) | growth (A498 renal) [%] | growth (CCRF-CEM leukemia) | growth (MOLT-4 leukemia)
C[n+]1ccccc1C[n+]1ccccc1 | 110 | 103 | 101 | 104 | 109% | 91.4 | 105% | 105% | 114% | 98.3 | 94.4% | 113% | 105 | 90.5% | 98.9 | 112% | 114% | 109 | 92.7% | 83.6%
CCOC(=O)C1=NN(c2ccccc2)C(=O)/C1=C\N1C(=O)/C(=C/c2cccc(O)c2)SC1=S | 109 | 111 | 97.2 | 94.4 | 89% | 88 | 95% | 91.9% | 88% | 111 | 99.6% | 107% | 82.3 | 76% | 117 | 99.5% | 100% | 94.5 | 93% | 95.7%
c1ccc(C2NCCNC2c2ccccc2)cc1 (stereo not drawn) | 102 | 101 | 87.5 | 102 | 107% | 98.6 | 104% | 102% | 99.1% | 111 | 98.7% | 103% | 102 | 80.9% | 110 | 108% |  | 80.6 | 104% | 99.7%
NC(=S)N/N=C\c1nccc2c(C(F)(F)F)cccc12 | 28.6 | 18.5 | 11.6 | 30.6 | 5.79% (active) | 18.6 | -41.5% (active) | -3.16% (active) | 4.01% (active) | 26.6 | -7.77% (active) | 1.87% (active) | 17.2 | -35.2% (active) | 17 | 6.72% (active) | -2.51% (active) |  | -9.85% (active) | -40.2% (active)
CC(C)Nc1ccc(Nc2ccc(NC(C)C)cc2)cc1 | 92.9 | 26.9 | 79.7 | 28.6 | 16.9% | 38.8 | 33.2% | 36.6% | 39.9% | 50.8 | 69.9% | 31.3% | 30.7 | 87% | 62.6 | 70.4% | 94.4% | 84.1 | 58.6% | 30.1%
Oc1cc(Cl)ccc1Cc1ccc(Cl)cc1O | 52 | 102 | 76.8 | 66.1 | 52.7% | 43.5 | 11.7% | 32.2% | 50.6% | 89.3 | 66.1% | 51.2% | 36.2 | 46.4% | 95.6 | 49.4% | 92.9% | 126 | 45.7% | 43.5%
Cc1ccccc1N=C(N)Nc1ccccc1C (tested in a mixture with another compound) | 66.5 | 97.3 | 99.5 | 89.1 | 84% | 70.7 | 73.1% | 90.5% | 93% | 105 | 85.7% | 85.3% | 82.8 | 71.1% | 67.8 | 77.9% | 52.9% | 96.8 | 9.64% (active) | 37.1%
OC(CSc1ccccc1)CN1CCN(c2ccc(Cl)cc2)CC1 (stereo not drawn) | 96.1 | 101 | 91.3 | 94.7 | 95.2% | 94.3 | 89.2% | 82.2% | 93% | 110 | 98.5% | 95.2% | 94.4 | 84.8% | 101 | 97.9% | 88.1% | 82.1 | 86% | 83%
